Pol iota inh: inhibitors of human DNA polymerase iota. AID 588590. 1% of 390,000 active. Pol iota fluorescent replication assay, 10 min. Potency, µM (top dose mostly 115 µM), for the others: at the highest dose activity, negative = inhibition, hits mostly inhibitors. Q9UNA4
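Pol iota at 10 nM preincubated 15 min with compounds at room temperature; reaction started with fluorescent substrate, 50 nM final. Fluorescence read kinetically at 0 and 10 min; buffer-only wells as negative control.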
POLK inh: DNA polymerase kappa (human) inhibition; AID 588579; Potency, µM (doses to about 107 µM), without a hit: top-dose activity, negative = inhibition, usual class: inhibitors; purified Pol kappa, fluorescent DNA synthesis assay, 10 min; 0.53% of 400,000 active; Q9UBT6; note: % is set by controls: 0 for no effect and ±100 for the full control effect
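Here, compound and 10 nM enzyme are combined for 15 min at room temperature; adding 50 nM substrate (final) starts DNA synthesis, tracked by fluorescence at 0 and 10 min against buffer-only wells.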
Pol beta inh: DNA polymerase beta (human) inhibition | P06746 | Potency, µM (series often up to 114 µM), without a hit: at the highest dose activity change, negative = inhibition, most hits filed as inhibitors | Pol beta primer extension/strand displacement, fluorescence kinetic | AID 485314 | 1.3% of 340,000 active; note: % is set by controls: 0 for no effect and ±100 for the full control effect
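Enzyme-only controls used 10 nM Pol beta; buffer lacking enzyme served as negative control. Compound preincubated 15 min, then 50 nM substrate added; 0 and 10 min reads at room temperature.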
WRN inhibitor: WRN helicase (human) inhibition; 0.46% of 360,000 active; Potency, µM (top dose mostly 114 µM), for the others: at the highest dose activity change, negative = inhibition, actives largely listed as inhibitors; WRN helicase unwinding, fluorescent forked duplex, kinetic; AID 651768; Q14191; note: % is set by controls: 0 for no effect and ±100 for the full control effect; nearly all actives have a fitted effect of over 55% in size
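Enzyme (20 nM final) and test compound sit together 15 min at room temperature before substrate addition. Substrate is a single-forked duplex oligonucleotide (100 nM) labelled with fluorophore and quencher, with 2 mM ATP; helicase unwinding raises red fluorescence, read kinetically.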
FEN1 inh: blocks human flap endonuclease 1 | Potency, µM (titrated, usually from 114 µM), inactives show at the top dose activity change, negative = inhibition, usual class: inhibitors | Recombinant FEN1 flap cleavage, fluorescence, 15 min | P39748 | 0.35% of 390,000 active; note: % is set by controls: 0 for no effect and ±100 for the full control effect; nearly all actives have a fitted effect of over 65% in size
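Quantitative HTS format: each compound was titrated, incubated with 10 nM nuclease for 15 min at room temperature, then challenged with flap substrate at 50 nM final. Signal change over 15 min gave concentration–effect curves.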
Pol eta inh: blocks human DNA polymerase eta activity; Q9Y253; recombinant Pol eta, fluorescent DNA replication assay; Potency, µM (titrated, usually from 114 µM), for the others: at the highest dose activity change, negative = inhibition, hits mostly inhibitors; 1.2% of 390,000 active; AID 588591; note: % is set by controls: 0 for no effect and ±100 for the full control effect
Target sequence (Q9Y253 whole entry, looked up): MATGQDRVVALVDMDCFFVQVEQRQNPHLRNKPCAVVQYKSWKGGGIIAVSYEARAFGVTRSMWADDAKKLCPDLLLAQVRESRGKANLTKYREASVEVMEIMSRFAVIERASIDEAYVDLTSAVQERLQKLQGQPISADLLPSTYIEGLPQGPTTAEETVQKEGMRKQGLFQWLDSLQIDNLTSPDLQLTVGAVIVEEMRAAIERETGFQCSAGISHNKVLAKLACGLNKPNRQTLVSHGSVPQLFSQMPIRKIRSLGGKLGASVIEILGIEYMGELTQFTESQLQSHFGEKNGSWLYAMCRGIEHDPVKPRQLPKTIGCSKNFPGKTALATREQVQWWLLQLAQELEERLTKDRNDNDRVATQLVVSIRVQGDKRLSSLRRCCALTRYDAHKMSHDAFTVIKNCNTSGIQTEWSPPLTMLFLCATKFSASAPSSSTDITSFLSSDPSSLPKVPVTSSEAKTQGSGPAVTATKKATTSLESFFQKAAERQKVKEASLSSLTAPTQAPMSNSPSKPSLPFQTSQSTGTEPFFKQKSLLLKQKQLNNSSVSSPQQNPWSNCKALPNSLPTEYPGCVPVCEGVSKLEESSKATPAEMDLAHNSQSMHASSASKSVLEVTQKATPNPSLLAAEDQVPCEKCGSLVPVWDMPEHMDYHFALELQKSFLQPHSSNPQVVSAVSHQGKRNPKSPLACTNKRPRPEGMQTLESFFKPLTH
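Fluorescent replication assay: 50 nM final substrate added after a 15 min room-temperature compound preincubation with 10 nM enzyme. Signal taken at 0 min and again at 10 min.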
The depositor's hits bear a star; ? = inconclusive; / = no result shown; [ ] = remark or other dose. In the library only some 2.4% were active in any assay of this set; here they are far more common. Calls come from the whole dose curve; as a rule, active = well fitted curve in the direction sought with a large enough effect; inconclusive = small, poorly fitted or top-dose-only effect, or another doubt; inactive = no such curve, though single readings can be large; an effect the other way counts as inactive or inconclusive. Potency is the fitted concentration of half-maximal effect.

SMILES	Pol iota inh	POLK inh	Pol beta inh	WRN inhibitor	FEN1 inh	Pol eta inh
Cc1nc(-c2ccc(C(=O)Nc3cccc(Br)c3)cc2)cs1	?	-13.4%	31.6µM*	-13.1%	-3.1%	-17.2%
CCCn1nc([N+](=O)[O-])c(C(C#N)c2nc3ccccc3o2)c(Cl)c1=O (stereo not drawn)	?	-3.5%	-28.6%	?	-8.2%	22.4µM*
C#CCOCCOCCOCCNc1nc(N2CCN(C(=O)CCCCCCCCCCNC(=O)[C@H](CCCCN)n3cc(C[C@@H](C)CC)nn3)CC2)nc(N2CCN(C(=O)CCCCCCCCCCNC(=O)[C@@H]([C@H](C)O)n3cc(C)nn3)CC2)n1	24.1%	3.4%	/	50.1µM*	31.6µM*	79.4µM*
O=C(O)c1ccccc1C(=O)Nc1n[nH]c(=S)s1	-6.0%	-26.4%	22.4µM*	-14.7%	-1.1%	-11.6%
Nc1ccc(N2CCOCC2)c2nonc12	?	-1.4%	?	-21.2%	?	79.4µM*
Cc1ccc(-n2nc3ccc(NC(=O)C(C)C)cc3n2)cc1	9.3%	-4.4%[60.1 µM]	9.5%	-4.2%	11.9%	4.1%
CC(NC(=O)CCC(=O)Nc1ccccc1O)c1ccccc1 (stereo not drawn)	49.2%	-1.4%	/	0.0%	8.4%	-19.0%
Cc1ccn2c(=O)nc(SCC(=O)NCc3ccco3)nc2c1	?	-18.3%	/	?	9.8%	?
O=C(CSc1nc2c(oc3ccccc32)c(=O)[nH]1)Nc1cccc(Cl)c1	?	-34.1%	70.8µM*	/	-16.5%	-12.7%
COc1ccc(CN2CCN(C(=O)CCC(=O)c3ccc(C)s3)CC2)cc1OC	89.1µM*	-32.9%	/	-22.1%	-2.5%	25.1µM*
N#C/C(=C\c1c[nH]c2ccccc12)C(=O)c1ccc(O)c(O)c1	7.94µM*	5.97µM*	3.77µM*	/	3.36µM*	1.41µM*
CCC(=O)N(C1=C(NC(C)C)C(=O)c2ccccc2C1=O)C(C)C	?	7.8%[60.1 µM]	-20.9%	-0.7%	-16.3%	6.3%
Cc1ccccc1CSc1nnc(NC(=O)Cc2cccs2)s1	101.1%	-24.7%	22.4µM*	-30.9%	-3.4%	?
CCc1ccc(NCc2cc3ccc(OC)cc3n(CC(=O)Nc3cccc(Cl)c3C)c2=O)cc1	-4.5%	-2.5%	0.3%	/	-5.6%	-12.5%
CN(c1ccccc1)S(=O)(=O)c1ccc2[nH]c(=O)oc2c1	11.2µM*	-28.0%	50.1µM*	-35.9%	-3.6%	31.6µM*
CN(C)/C=C/C(=O)c1ccc2noc(-c3ccccc3)c2c1	79.4µM*	-18.4%	?	1.9%[11.6 µM]	-10.2%	?
CCCCn1c(N)c(-c2nc3ccccc3s2)c2c([N+](=O)[O-])nn(C)c(=O)c21	-17.1%	14.1%	-6.7%	-15.7%	3.9%	-6.6%
CC1(C)OC(=O)C2(Cc3ccc(Cl)cc3N3CCCCC32)C(=O)O1 (stereo not drawn)	18.5%	-13.2%	/	/	-7.0%	/
CCOc1ccc(Nc2cc(C)c3ccccc3n2)cc1	-2.3%	-4.7%	-9.5%	-6.9%[57.1 µM]	2.1%	-6.3%
O=c1c2ccccc2oc2cc(OCc3cccc(F)c3)cc(O)c12	?	?	22.4µM*	-21.9%	-2.3%	-1.0%
O=C(Nc1ccc(NC(=O)c2ccc(Cl)cc2Cl)cc1)c1ccc2c(c1)OCO2	36.6%	0.6%	60.1%	19.3%	4.0%	-7.2%
Cc1ccc2nc(N3C(=O)C(O)=C(C(=O)c4ccc(C)o4)C3c3ccco3)sc2c1 (stereo not drawn)	?	-36.2%	/	-4.8%	-16.8%	?
CCCNC(=O)c1ccc(Cn2cc(C(F)(F)F)ccc2=O)cc1	89.1µM*	-23.4%	-2.2%	2.3%[57.1 µM]	-2.6%	-17.4%
COC(C)(C)[C@H](O)COc1c2ccoc2cc2oc(=O)ccc12	4.9%	-19.6%	-23.6%	-6.2%	-1.8%	-4.5%
C/C=C1\C(OC2OC(CO)C(O)C(O)C2O)OC=C(C(=O)OC)C1CC(=O)OCC1C(C)C(OC(=O)CC2C(C(=O)OC)=COC(OC3OC(CO)C(O)C(O)C3O)/C2=C\C)CC1C(CO)CO (stereo not drawn)	79.4µM*	79.4µM*	25.1µM*	-7.1%	-11.5%	?
CC(=O)Nc1nnc(SCc2cc(=O)c(OC(=O)c3ccccc3)co2)s1	-14.4%	-18.8%	18.0%	-1.0%	7.2%	-8.3%
